Results from PubChem BioAssay (NCATS).
Inconclusive results are not listed. The source made the active and inactive calls. Unless noted, calls follow the shape of the dose curve; as a rule, active = well fitted curve in the direction sought with a large enough effect; inconclusive = small, poorly fitted or top-dose-only effect, or another doubt; inactive = no such curve, though single readings can be large; an effect the other way counts as inactive or inconclusive.

Legend:
[1] = target: Tumor susceptibility gene 101 protein (Homo sapiens) (UniProt Q99816); test: qHTS Validation Assay for Iinhibitors of HIV-1 Budding by Blocking the Interaction of PTAP/TSG101 (AID 485342; calls by dose curve); details: TSG101-PTAP binding, fluorescence polarization, 4-point titration; series mostly up to 115 µM
Procedure, shortened: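 Tsg101 binding domain (10 uM) with FITC-labeled PTAP peptide (50 nM) in HEPES pH 7.5 buffer, 20 min at r.t. with compounds. Binding measured by fluorescence polarization.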

[2] = qHTS Validation Assay to Find Inhibitors of Chronic Active B-Cell Receptor Signaling (AID 485345; active = well fitted curve in the direction sought with a large enough effect in the main read-out, with a control signal flat, not every such curve was filed as active); details: ABC-DLBCL cells, chronic BCR signaling reporter, CBG luciferase; series mostly up to 46.1 µM
Procedure, shortened: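 TMD8 ABC-DLBCL cells stably carrying doxycycline-inducible IkappaBalpha–green luciferase fusion plus unfused red luciferase; compounds 46 uM to 3 nM, 4 h at 37C with doxycycline. Corrected green/red luminescence ratio normalized to 10 uM MG-132 and basal cell wells; curves fitted.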

[3] = target: Beta-2 adrenergic receptor (Homo sapiens) (UniProt P07550); test: qHTS validation assay of beta-arrestin-biased ligands of beta2-adrenergic receptor (AID 485366); details: cell-based beta-arrestin recruitment to ADRB2, qHTS; series mostly up to 46.1 µM
Procedure, shortened: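 Values derive from curve-fitted %Activity of a luminescent beta-arrestin recruitment reporter; compounds tested up to 46 microM on Tango cells for 18 hr at 37 degrees C, 5% CO2.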

[4] = target: ATP-dependent 6-phosphofructokinase (Trypanosoma brucei brucei) (UniProt O15648); test: qHTS Validation Assay to Find Inhibitors of T. brucei phosphofructokinase (AID 485368); details: T. brucei PFK enzyme assay, qHTS 7-point titration; at 57.5 µM (top of the series)
Procedure, shortened: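 Enzyme reaction in triethanolamine buffer pH 8.0 with 5 mM MgCl2, 0.01% Tween20 and 0.1% BSA; PFK 1.25 nM, F6P 0.5 mM, ATP 0.1 mM, 45 min RT. ADP quantified by ADP-Glo.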

[5] = Quantitative high throughput screen for delayed death inhibitors of the malarial parasite plastid, 96 hour incubation (AID 488745); details: Plasmodium falciparum growth; series mostly up to 28.7 µM; also: nearly all actives have a fitted effect of over 70% in size; also: potency is read from the fitted curve at half-maximal effect
Procedure, shortened: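 Infected erythrocytes were added to compound in Albumax-supplemented RPMI 1640 at 0.1% parasitemia and 2% hematocrit (final), incubated 96 h at 37 C under 5% CO2, then luciferase reagent was added and luminescence measured.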

[6] = Quantitative high throughput screen for delayed death inhibitors of the malarial parasite plastid, 48 hour incubation (AID 488752); details: Plasmodium falciparum growth; series mostly up to 28.7 µM; also: nearly all actives have a fitted effect of over 65% in size
Procedure, shortened: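 Readout is firefly luciferase luminescence from a reporter integrated into the parasite genome, with lower signal taken as inhibited growth. Infected red cells (0.1% parasitemia, 2% hematocrit final) are cultured with compound for one 48 h cycle at 37 C.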

[7] = target: Thioredoxin reductase 1, cytoplasmic (Rattus norvegicus) (UniProt O89049); test: qHTS Assay for Substrates of Mammalian Selenoprotein Thioredoxin Reductase 1 (TrxR1) (AID 488772); details: purified TrxR1, NADPH consumption substrate assay; series mostly up to 57.1 µM;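 also: NADPH fluorescence in the first read after selenite addition and not the 8 min delta; a drop in NADPH fluorescence below the no-compound background marks a TrxR1 substrate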
Procedure, shortened: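 Quantitative HTS in Tris-HCl buffer at pH 7.5 with EDTA and Tween-20, using rat TrxR1, 400 uM NADPH and 400 uM selenite (final). A fall in initial NADPH fluorescence relative to background marked substrate behaviour.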

[8] = target: Thioredoxin reductase 1, cytoplasmic (Rattus norvegicus) (UniProt O89049); test: qHTS Assay for Inhibitors of Mammalian Selenoprotein Thioredoxin Reductase 1 (TrxR1) (AID 488773); details: purified TrxR1 enzyme activity; Potency: inhibition; series mostly up to 57.1 µM;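 also: drop in NADPH fluorescence over an 8 min run after selenite addition; nearly all actives have a fitted effect of over 40% in size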
Procedure, shortened: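 Steps: enzyme (90 nM) plus NADPH (400 uM final), 5 min at ~22 deg C; compound added, 15 min; selenite (400 uM final) added; fluorescence followed for 8 min. Concentration-response curves derived from the normalized delta values.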

[9] = target: Flap endonuclease 1 (Homo sapiens) (UniProt P39748); test: qHTS Validation Assay for the Inhibitors of Human Flap endonuclease 1 (FEN1) (AID 488816); details: FEN1 nuclease activity, fluorogenic DNA substrate; series mostly up to 57.1 µM
Procedure, shortened: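 Human FEN1 (10 nM) preincubated 15 min at room temperature with compounds, then flap DNA substrate added at 50 nM final. Fluorescence read at 0 and 15 min; concentration-response fitted with four-parameter Hill equation.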

[10] = target: M-phase phosphoprotein 8 (Homo sapiens) (UniProt Q99549); test: qHTS Validation Assay for Inhibitors for MPP8 Chromodomain Interactions with Methylated Histone Tails (AID 488949); details: AlphaScreen MPP8 binding to H3K9me3 peptide; series mostly up to 57.1 µM; also: top concentration of the series differs between compounds; nearly all actives have a fitted effect of over 55% in size
Procedure, shortened: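 MPP8 (50 nM) was pre-bound to 50 nM biotinylated H3(1-18)K9me3 peptide in PBS pH 7.4 with 0.01% Tween-20. Compounds were then added for 30 min at room temperature, and complex disruption was read by AlphaScreen with streptavidin donor and nickel-chelate acceptor beads.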

Measured: Potency

Chain of ATP-dependent 6-phosphofructokinase (Trypanosoma brucei brucei) (O15648 whole entry, looked up): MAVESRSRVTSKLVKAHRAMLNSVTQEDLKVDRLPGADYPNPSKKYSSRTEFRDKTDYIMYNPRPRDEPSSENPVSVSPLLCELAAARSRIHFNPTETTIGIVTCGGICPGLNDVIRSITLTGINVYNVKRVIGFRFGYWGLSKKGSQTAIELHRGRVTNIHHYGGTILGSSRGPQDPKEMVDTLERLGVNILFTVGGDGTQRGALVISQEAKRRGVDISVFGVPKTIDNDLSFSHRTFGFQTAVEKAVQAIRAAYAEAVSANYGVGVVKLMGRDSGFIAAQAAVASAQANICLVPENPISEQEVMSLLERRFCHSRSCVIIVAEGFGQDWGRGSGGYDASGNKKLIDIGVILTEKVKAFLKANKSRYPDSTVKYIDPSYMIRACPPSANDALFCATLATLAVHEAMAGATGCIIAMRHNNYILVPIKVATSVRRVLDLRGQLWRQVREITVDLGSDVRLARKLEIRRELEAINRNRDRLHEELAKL
Chain of M-phase phosphoprotein 8 (Homo sapiens) (Q99549 whole entry, looked up): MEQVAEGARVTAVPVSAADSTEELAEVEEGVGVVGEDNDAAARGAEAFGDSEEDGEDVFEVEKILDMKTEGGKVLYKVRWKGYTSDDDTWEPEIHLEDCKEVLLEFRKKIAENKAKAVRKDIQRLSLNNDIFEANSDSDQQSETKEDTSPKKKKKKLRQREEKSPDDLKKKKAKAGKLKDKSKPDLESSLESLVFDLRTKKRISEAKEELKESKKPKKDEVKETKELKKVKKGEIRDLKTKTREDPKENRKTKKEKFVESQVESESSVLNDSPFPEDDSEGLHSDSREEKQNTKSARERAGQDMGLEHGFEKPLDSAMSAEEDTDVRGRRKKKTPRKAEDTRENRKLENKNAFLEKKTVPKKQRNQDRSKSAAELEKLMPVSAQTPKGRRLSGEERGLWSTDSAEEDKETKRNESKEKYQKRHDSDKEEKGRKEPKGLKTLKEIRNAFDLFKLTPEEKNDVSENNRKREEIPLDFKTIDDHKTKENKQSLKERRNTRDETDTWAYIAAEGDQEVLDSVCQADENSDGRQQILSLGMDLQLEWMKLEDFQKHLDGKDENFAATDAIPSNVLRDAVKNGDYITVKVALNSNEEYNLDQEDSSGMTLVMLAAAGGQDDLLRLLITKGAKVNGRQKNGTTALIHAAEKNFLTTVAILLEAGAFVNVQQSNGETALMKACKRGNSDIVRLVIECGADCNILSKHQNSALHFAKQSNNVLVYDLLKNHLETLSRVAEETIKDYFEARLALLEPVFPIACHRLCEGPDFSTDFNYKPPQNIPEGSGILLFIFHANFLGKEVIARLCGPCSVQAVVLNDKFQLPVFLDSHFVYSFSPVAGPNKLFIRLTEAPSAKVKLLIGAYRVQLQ
Chain of Tumor susceptibility gene 101 protein (Homo sapiens) (Q99816 whole entry, looked up, the tested form may be a part): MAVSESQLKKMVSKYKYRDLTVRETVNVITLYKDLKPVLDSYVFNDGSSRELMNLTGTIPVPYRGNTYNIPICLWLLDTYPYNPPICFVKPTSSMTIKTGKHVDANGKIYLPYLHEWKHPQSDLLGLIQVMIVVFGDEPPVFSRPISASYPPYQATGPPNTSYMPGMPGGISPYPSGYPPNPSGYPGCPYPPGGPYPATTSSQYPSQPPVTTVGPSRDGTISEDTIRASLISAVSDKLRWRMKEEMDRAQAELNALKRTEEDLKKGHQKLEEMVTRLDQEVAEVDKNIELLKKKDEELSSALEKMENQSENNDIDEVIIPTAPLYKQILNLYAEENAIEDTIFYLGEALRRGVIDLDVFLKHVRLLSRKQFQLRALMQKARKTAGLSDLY
Chain of Beta-2 adrenergic receptor (Homo sapiens) (P07550 whole entry, looked up): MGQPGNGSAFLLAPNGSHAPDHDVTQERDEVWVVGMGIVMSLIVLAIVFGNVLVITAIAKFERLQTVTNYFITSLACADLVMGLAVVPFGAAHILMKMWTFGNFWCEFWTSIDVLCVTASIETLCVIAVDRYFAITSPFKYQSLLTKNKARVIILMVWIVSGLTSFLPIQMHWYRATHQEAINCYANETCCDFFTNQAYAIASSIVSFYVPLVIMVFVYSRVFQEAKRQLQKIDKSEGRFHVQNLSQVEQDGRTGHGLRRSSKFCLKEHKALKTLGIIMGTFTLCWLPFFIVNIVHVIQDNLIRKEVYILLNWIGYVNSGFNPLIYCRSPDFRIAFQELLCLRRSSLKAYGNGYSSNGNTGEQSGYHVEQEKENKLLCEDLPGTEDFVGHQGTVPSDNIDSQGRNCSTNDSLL
Chain of Thioredoxin reductase 1, cytoplasmic (Rattus norvegicus) (O89049 whole entry, looked up): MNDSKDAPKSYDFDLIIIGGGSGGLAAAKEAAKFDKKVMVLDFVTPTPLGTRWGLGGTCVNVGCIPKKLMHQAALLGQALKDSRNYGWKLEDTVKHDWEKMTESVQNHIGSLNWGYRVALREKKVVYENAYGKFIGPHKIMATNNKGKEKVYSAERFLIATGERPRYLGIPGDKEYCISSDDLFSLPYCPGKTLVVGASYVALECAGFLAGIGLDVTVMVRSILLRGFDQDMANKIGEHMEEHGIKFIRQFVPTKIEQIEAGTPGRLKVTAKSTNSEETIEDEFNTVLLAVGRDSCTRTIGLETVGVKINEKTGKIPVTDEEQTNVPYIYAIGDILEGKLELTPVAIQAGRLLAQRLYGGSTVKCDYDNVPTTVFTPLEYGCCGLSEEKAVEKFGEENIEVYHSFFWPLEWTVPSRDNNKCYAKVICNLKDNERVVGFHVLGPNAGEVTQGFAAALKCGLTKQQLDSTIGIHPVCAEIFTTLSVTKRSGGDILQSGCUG
Chain of Flap endonuclease 1 (Homo sapiens) (P39748 whole entry, looked up): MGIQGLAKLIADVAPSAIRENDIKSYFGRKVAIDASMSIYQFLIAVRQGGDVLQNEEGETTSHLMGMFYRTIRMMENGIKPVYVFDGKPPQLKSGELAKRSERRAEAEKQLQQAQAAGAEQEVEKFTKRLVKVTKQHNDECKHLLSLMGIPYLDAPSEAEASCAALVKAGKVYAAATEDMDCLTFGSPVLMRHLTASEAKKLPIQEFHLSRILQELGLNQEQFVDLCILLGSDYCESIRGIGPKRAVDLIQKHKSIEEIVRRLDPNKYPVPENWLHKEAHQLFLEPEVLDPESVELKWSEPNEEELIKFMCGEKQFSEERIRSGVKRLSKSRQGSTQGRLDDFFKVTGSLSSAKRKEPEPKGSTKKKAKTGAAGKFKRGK

C[C@@H]1O[C@H](C[N+](C)(C)C)C[C@H]1O
inactive: all assays above

c1ccc(C2(c3ccccc3)CC2C2=NCCN2)cc1 (centres undefined)
not listed: [5] | [6]
inactive: all other assays above

S=C(NC1CCCCC1)N1CCC(c2cnc[nH]2)CC1
inactive: all assays above

C[C@@H](N)Cc1cnc[nH]1
inactive: all assays above

COc1cc(C(O)CN)ccc1O (centres undefined)
inactive: all assays above

NCCc1c[nH]c2ccccc12
not listed: [4]
inactive: all other assays above

NC(=NCCC[C@H](N)C(=O)O)N[N+](=O)[O-]
not listed: [5]
inactive: all other assays above

CC(=O)NCCc1c[nH]c2ccccc12
not listed: [4]
inactive: all other assays above

CC1=NN=C(c2ccc(N)cc2)c2cc3c(cc2C1)OCO3
not listed: [4]
inactive: all other assays above

COC(=O)[C@@H](N)CCCN=C(N)N[N+](=O)[O-]
not listed: [5] | [6]
inactive: all other assays above

CC(=O)[C@H]1CCC2C3CC[C@H]4C[C@H](O)CC[C@]4(C)C3CC[C@@]21C (some centres undefined)
not listed: [4]
inactive: all other assays above

CNCCc1c[nH]c2ccc(O)cc12
not listed: [5]
inactive: all other assays above

O=C(O)Cc1cnc[nH]1
inactive: all assays above

NC(CCP(=O)(O)O)C(=O)O (centres undefined)
inactive: all assays above

Oc1ccc2c3c1O[C@H]1c4[nH]c5c(c4C[C@@]4(O)[C@@H](C2)N(CC2CC2)CC[C@]314)C[C@@]1(O)[C@H]2Cc3ccc(O)c4c3[C@@]1(CCN2CC1CC1)[C@H]5O4
active: [5] 2.08 µM
not listed: [6] | [9]
inactive: all other assays above

O=C(Cc1ccc(Cl)c(Cl)c1)N1CCCCC1CN1CCCC1 (centres undefined)
not listed: [5] | [6]
inactive: all other assays above

O=C(O)CC[N+](=O)[O-]
inactive: all assays above

CCCCc1ccc(C(=O)O)nc1
inactive: all assays above

CCCN(CCC)[C@@H]1CCc2ccc(O)cc2C1
inactive: all assays above

C[N+]1(C)C2CCC1CC(OC(=O)C(CO)c1ccccc1)C2 (centres undefined)
inactive: all assays above

CC[C@@H](C(N)=O)N1CCCC1=O
not listed: [5] | [6]
inactive: all other assays above

NCCc1c[nH]c2ccc(O)cc12
inactive: all assays above
